# Test results reported in PubChem BioAssay (Tox21).
# Results filed as inconclusive are left out. Entries that show only a call come without a potency. Calls of active or inactive are those of the source. The call rests on the fitted dose curve; in most records, active means well fitted activation curve with a large enough effect in the repeat runs; inconclusive means weak or mixed curves; inactive means flat fitted curve, though single readings scatter.
# Test: A CellTox Green Cytotoxicity Assay to monitor cytotoxicity in HepG2 cells - 24 hour (AID 1224878); further: nearly all actives have a fitted effect of over 45% in size
# Details: CellTox Green fluorescence; series mostly up to 76.8 µM
# Source text: National Center for Advancing Translational Sciences [NCATS]
# NIH Chemical Genomics Center [NCGC]
# U.S. Environmental Protection Agency [EPA]
# National Institutes of Environmental Health Sciences [NIEHS]
# National Toxicology Program [NTP]
# Cell-based models are critical for drug discovery. Determining the natural cytotoxic effects resulting from test compounds is an essential research activity. A CellTox Green Cytotoxicity Assay to monitor cytotoxicity in real time of continues cell culture during 40 hours of the compound treatment was used to screen Tox21 10K library compounds in HepG2 cells. CellTox Green Cytotoxicity Assay is a nonlytic, homogeneous, biofluorescent method to measure cytotoxicity in cell culture after experimental manipulation. The assay system uses a proprietary asymmetric cyanine dye that is excluded from viable cells but preferentially stains the dead cell's DNA. […] Viable cells produce no appreciable increases in fluorescence. Therefore, the fluorescence signal produced by the binding interaction with dead cell DNA is proportional to cytotoxicity.
# The mixture of HepG2 cell suspension and reagents were dispensed at 600cells/6 ul/well in 1536-well tissue culture treated black solid bottom plates using a Multidrop dispenser. After the assay plates were incubated at a 37 C/5% CO2 incubator for 5 hours, 23 nL of compounds dissolved in DMSO, positive and negative controls was transferred to the assay plate by a pintool work station. The plates were incubated at 37 C for 40 hours. The fluorescence intensity were measured at 0h, 8h, 16h, 24h, 32h and 40h time points using ViewLux plate reader during compound treatment.
Compound,Potency,cytotoxicity
COC(=O)C1=C(C)NC(C)=C(C(=O)OC)C1c1ccccc1[N+](=O)[O-],inactive,–
CCCN1CCCC[C@H]1C(=O)Nc1c(C)cccc1C,inactive,–
CCCCC/C=C\CCC=O,inactive,–
C=C1CC[C@H]2C[C@@H]1C2(C)C,inactive,–
CC/C=C\CC/C=C/C(OCC)OCC,inactive,–
CC(C[N+](C)(C)C)OC(N)=O (stereo not given),inactive,–
CCCCC(CC)COC(=O)c1ccccc1O (stereo not given),inactive,–
CCOc1ccc(C(=O)OCCN(CC)CC)cc1,inactive,–
C/C=C(\C)C#N,inactive,–
CC(=O)Nc1ccc(S(N)(=O)=O)cc1,inactive,–
Cc1ccc(=O)n(-c2ccccc2)c1,inactive,–
c1ccc([C@H]2CN3CCSC3=N2)cc1,inactive,–
NS(=O)(=O)c1ccc(C(=O)O)cc1,inactive,–
O=[N+]([O-])c1ccc(F)cc1F,inactive,–
O=C1CC2CC1C1CCCC21 (stereo not given),inactive,–
O=C[C@H](O)[C@@H](O)[C@H](O)[C@H](O)CO,inactive,–
COC(=O)CC(C)=O,inactive,–
C[N+](C)(C)CC(O)CC(=O)[O-] (stereo not given),inactive,–
Cc1cccn2c(=O)c(-c3nnn[nH]3)cnc12,–,3.1% [at 15.8 µM] (inactive)
CC(C)(O)C(=O)c1ccccc1,inactive,–

Compound,Potency,cytotoxicity
OCCOc1ccc(OCCO)cc1,inactive,–
COC(C)(C)CCCC(C)CC=O (stereo not given),inactive,–
Cc1c(NC(C)C)c(=O)n(-c2ccccc2)n1C,inactive,–
CCOC(=O)CCC(C)=O,inactive,–
COCCc1ccc(OCC(O)CNC(C)C)cc1 (stereo not given),inactive,–
CC(C)OC(=O)c1ccccc1,inactive,–
NC(=O)c1ccc(N)cc1,inactive,–
O=c1[nH]c(=O)n([C@H]2C[C@H](O)[C@@H](CO)O2)cc1I,inactive,–
CC(C(=O)O)c1ccc(CC2CCCC2=O)cc1 (stereo not given),inactive,–
CCCCCCCCCCCC,inactive,–
CC(C)(O)C#CC(C)(C)O,inactive,–
CCCCCOC(=O)CCCCC,inactive,–
CCOC(=O)c1ccc(C)cc1,inactive,–
Oc1ccc(C2CNCCc3c2cc(O)c(O)c3Cl)cc1 (stereo not given),inactive,–
O=c1cc(CO)occ1O,inactive,–
CCOC(=O)[C@H](CCc1ccccc1)N[C@@H](C)C(=O)N1[C@H](C(=O)O)C[C@@H]2CCC[C@@H]21,inactive,–
Brc1c(NC2=NCCN2)ccc2nccnc12,inactive,–
NS(=O)(=O)c1cc(C(=O)O)cc(N2CCCC2)c1Oc1ccccc1,inactive,–
CN(C(=O)c1c(O)c2ccccc2n(C)c1=O)c1ccccc1,inactive,–
NCCCNCCSP(=O)(O)O,–,-8.81% [at 6.97 µM] (inactive)
